The text below walks through data of PubChem BioAssay (NCATS).

The nature of test [1]: Validation of Assay for Modulators of Lamin A Splicing (AID 1459; active means well fitted curve in the direction sought with a large enough effect in the signal ratio; the % refers to the signal ratio;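 further: cells exposed to compound for two days before reading; 0% is about no effect; ratio rise marks activators and ratio drop marks inhibitors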). In short, it runs like this:
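S3 HeLa cells stably expressing a lamin A-EGFP splicing minigene and DsRed2 were seeded at 600 cells/well in Opti-MEM with 2% FBS, pin-dosed, and incubated 48 hrs at 37 °C, 5% CO2. Laser-scanning cytometry (488 nm) gave GFP/RFP total intensity ratio.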

Test [2] has as its target DNA repair nuclease/redox regulator APEX1 (Homo sapiens) (UniProt P27695). Kind of test: qHTS Validation Assay for Inhibitors of the Human Apurinic/apyrimidinic Endonuclease 1 (APE1) (AID 1705; further: potency means the concentration at half of the fitted maximal effect;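 on activity change, negative = inhibition: TAMRA fluorescence gain over two minutes as APE1 cuts a quenched THF abasic duplex; on the % scale 0 is the no-effect control and ±100 the full control effect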). In short, it runs like this: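 Human APE1 was preincubated with compound for 15 min at room temperature, then 50 nM (final) THF-abasic double-stranded DNA substrate bearing 5'-TAMRA and 3'-BHQ-2 was added. Incision-driven fluorescence rise (ex 525/em 598 nm) was read kinetically.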
Background: Quantitative high-throughput screening tests each substance at several concentrations.

A short description of test [3]: Counterscreen for APE1 Inhibitors: Fluorescent Dye Displacement Validation Assay (AID 1707).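 Further: plate controls were ThO with dsDNA and no compound for no effect and ThO without dsDNA for full effect.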 In short, it runs like this: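 ThO 250 nM + dsDNA 50 nM (THF abasic site, 5'-TAMRA), Tris-HCl pH7.5/50mM NaCl/2 mM MgCl2/0.01% Tween-20; compounds pin-transferred; ex 480/em 540 nm endpoint. Neutral = no compound; no-DNA ThO wells = negative control.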
(A counterscreen serves to expose hits that act by an unwanted route or on another target.)

Test [4] concerns the target Endonuclease 4 (Escherichia coli (strain K12)) (UniProt P0A6C1). Nature of the test: Counterscreen for APE1 Inhibitors: qHTS Validation Assay for Inhibitors of Endonuclease IV (AID 1708). Further: on the % scale 0 is the no-effect control and ±100 the full control effect. In short, it runs like this:
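2 nM enzyme was preincubated with compounds for 15 min at room temperature in 50 mM Tris-HCl pH 7.5, 50 mM NaCl, 2 mM MgCl2, 1 mM DTT, 0.01% Tween-20. 50 nM THF-abasic TAMRA/BHQ-2 duplex substrate started the reaction.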

Test [5] can be described thus: qHTS for differential inhibitors of proliferation of Plasmodium falciparum line 7G8 (AID 1815).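 Further: parasite growth measured after three days of incubation.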 Further: potency means the concentration at half of the fitted maximal effect.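 On activity change, negative = inhibition: plate controls were vehicle wells for no effect and reference inhibitor wells for full effect.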
A short description of test [6]: qHTS for differential inhibitors of proliferation of Plasmodium falciparum line GB4 (AID 1816).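 Further: parasite growth measured after 72 h incubation.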 Further: potency means the concentration at half of the fitted maximal effect.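 On activity change, negative = inhibition: 0% = vehicle DMSO and -100% = reference inhibitor.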 The note with it: Potency: Plasmodium falciparum GB4 proliferation inhibition.
Test [7] is described as follows: qHTS for differential inhibitors of proliferation of Plasmodium falciparum line 3D7 (AID 1876). Further: potency means the concentration at half of the fitted maximal effect.
The nature of test [8]: qHTS for differential inhibitors of proliferation of Plasmodium falciparum line D10 (AID 1877).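 Further: parasites grown with compound for 72 h before DNA staining.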 Further: potency means the concentration at half of the fitted maximal effect.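 On activity change, negative = inhibition: plate controls were vehicle wells for no effect and reference inhibitor wells for full effect.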
Test [9] can be described thus: qHTS for differential inhibitors of proliferation of Plasmodium falciparum line Dd2 (AID 1882). Further: nearly all actives have a fitted effect of over 65% in size. Further: potency means the concentration at half of the fitted maximal effect.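 On activity change, negative = inhibition: compound exposure of 72 h on infected erythrocytes; plate controls were DMSO vehicle for no effect and 0.29 µM artemisinin for full effect.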 The note with it: Potency: Plasmodium falciparum Dd2 proliferation inhibition. In short, it runs like this:
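SYBR Green I DNA fluorescence read-out, ex 485/em 535 nm. Signals were normalized to 0.29 uM artemisinin and DMSO wells, then corrected using vehicle-only plates flanking each stack. Parasite growth ran 72 h in erythrocytes before lysis.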

The nature of test [10]: qHTS for differential inhibitors of proliferation of Plasmodium falciparum line W2 (AID 1883).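 Further: parasites grown with compound for 72 h before lysis and staining.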 Further: potency means the concentration at half of the fitted maximal effect.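 On activity change, negative = inhibition: 0% = vehicle wells and -100% = control inhibitor wells.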 The settings on record: Potency: Plasmodium falciparum W2 proliferation inhibition.
The nature of test [11]: qHTS for differential inhibitors of proliferation of Plasmodium falciparum line HB3 (AID 1886).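 Further: parasites grown with compound for 72 h before SYBR Green readout.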 Further: potency means the concentration at half of the fitted maximal effect.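 On activity change, negative = inhibition: plate controls were vehicle for no effect and reference inhibitor for full effect.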 The settings on record: Potency: Plasmodium falciparum HB3 proliferation inhibition.
Test [12] in a line: qHTS Assay for Modulators of Human Peripheral Myelin Protein 22 (PMP22) Expression/Activity (AID 1967; active means well fitted curve in the direction sought with a large enough effect in the signal ratio; the % refers to the signal ratio;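 further: 0% = untreated cells and 100% end not stated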). In short, it runs like this: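 MSC80 mouse Schwann cells stably carrying Pmp22 promoter–green click beetle luciferase plus EF-alpha–red luciferase control were dosed for 24h at 37 °C. Dual-colour luminescence was filter-overlap corrected; %Activity came from green/red ratio versus untreated cells.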

Test [13] deals with Ferritin light chain (Equus caballus) (UniProt P02791). Kind of test: qHTS Validation Assay for Identification of Novel General Anesthetics (AID 2323). Further: on the % scale 0 is the no-effect control and ±100 the full control effect. In short, it runs like this:
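Competitive displacement of profluorescent 1-aminoanthracene (1-AMA, 50% saturated solution in PBS) from 10 uM horse-spleen apoferritin. Compounds incubated 10 min at room temperature; fluorescence read at 380 nm excitation/535 nm emission, normalized to free 1-AMA and complex, fitted with four-parameter Hill equation.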

The target of test [14] is ATP-dependent DNA helicase Q1 (Homo sapiens) (UniProt P46063). Kind of test: qHTS Validation Assay for Inhibitors of RecQ-Like Dna Helicase 1 (RECQ1) (AID 2353).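 Further: plate controls were DMSO vehicle for no effect and enzyme-free control for full effect.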 In short, it runs like this:
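50 nM RECQ1T1 preincubated 15 min with compound in Tris pH 8.0 buffer with MgCl2, DTT, Tween-20 and 2.5 ug/ml poly(dI-dC); started with 200 nM TAMRA/BHQ-2 forked duplex and 2 mM ATP. Unwinding read as fluorescence (525/598 nm), two reads 2 h apart.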

Test [15] concerns the target RecQ-like DNA helicase BLM (Homo sapiens) (UniProt P54132). Kind of test: qHTS Validation Assay for Inhibitors of Bloom's syndrome helicase (BLM) (AID 2364).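 Further: plate controls were DMSO vehicle for no effect and enzyme-free control for full effect.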 In short, it runs like this: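 BLM 50 nM in 25 mM Tris-HCl pH 8.0, 5 mM NaCl, 2 mM MgCl2, 1 mM DTT, 0.01% Tween-20, 2.5 ug/ml poly(dI-dC); 15 min cpd preinc, RT. Start: 200 nM forked DNA + 2 mM ATP (final). TAMRA read, 2 reads 2 h apart.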

A short description of test [16]: Cytometric Cell-Based qHTS for Inhibitors of the mTORC1 Signaling Pathway in MEF (Tsc2-/-, p53-/-) Cells (AID 2660).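 Further: percent of cells above a phospho-rpS6 to PI ratio cutoff in each well; plate controls were DMSO for no effect and rapamycin for full effect.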 In short, it runs like this: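 Percent of cells positive for normalized phospho-S6 staining is reported, with the cutoff set from rapamycin (7.5 nM) versus DMSO wells. Tsc2-/-, p53-/- MEFs received compound for 24 hrs.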
Test [17] in a line: High Content Imaging Cell-Based qHTS for Inhibitors of the mTORC1 Signaling Pathway in MEF (Tsc2-/-, p53-/-) Cells (AID 2666).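 Further: percent of cells scored positive for phospho-rpS6 Ser235/236 immunostaining by imaging.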 In short, it runs like this:
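Read-out: % positive cells per well, with thresholds from highest- and lowest-signal wells, based on phospho-rpS6 (Ser235/236) intensity normalized to Hoechst nuclear stain. Cells: Tsc2-/-, p53-/- MEFs carrying empty vector; compound 24 hrs, 37 degree Celsius.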

Test [18] can be described thus: High Content Imaging Cell-Based qHTS for Inhibitors of the mTORC1 Signaling Pathway in MEF Cells (AID 2667).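 Further: Tsc2-/- p53-/- MEFs stably re-expressing wild-type Tsc2 exposed 24 h; plate controls were DMSO wells for no effect and rapamycin control wells for full effect.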 In short, it runs like this: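 MEF (Tsc2-/-, p53-/-, WT Tsc2 re-expressed); cpd 24 h, 37 °C; PFA fix; Alexa-488 anti-p-rpS6 Ser235/236, PI, Hoechst; IN Cell imaging; Hoechst/Alexa-488 intensity ratio; % active cells, thresholds set from rapamycin and DMSO wells.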

A short description of test [19]: qHTS Assay for Lipid Storage Modulators (AID 1519; calls by dose curve; on activity change, negative = inhibition: on the % scale 0 is the no-effect control and ±100 the full control effect). The settings on record: Drosophila S3 cells, BODIPY lipid droplet/cell ratio, laser cytometry, cells loaded with oleic acid; for activity change, negative = inhibition: at 57.5 µM (top of the series). In short, it runs like this: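 Cells seeded at 5,000 per well were treated with compounds over a concentration series and loaded with oleic acid (400 uM, as added). Lipid droplet fluorescence (488 nm excitation, 500-530 nm channel) was read by laser-scanning cytometry and normalized to 20 uM Triacsin C.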

Where [20] appears, read: measured here: cell count channel max response.
Where [21] appears, read: measured here: lipid channel max response.

Several values for one entry are separate records, joined by “and”; a condition that tells them apart may be missing. Equal values may be shown once. Inconclusive results are not listed. Activity calls are given as the source filed them. Unless noted, the call rests on the fitted dose curve; in most records, active means well fitted curve in the direction sought with a large enough effect; inconclusive means small, poorly fitted or top-dose-only effect, or another doubt; inactive means no such curve, though single readings can be large; an effect the other way counts as inactive or inconclusive.

DNA repair nuclease/redox regulator APEX1 (Homo sapiens), sequence (P27695 whole entry, looked up): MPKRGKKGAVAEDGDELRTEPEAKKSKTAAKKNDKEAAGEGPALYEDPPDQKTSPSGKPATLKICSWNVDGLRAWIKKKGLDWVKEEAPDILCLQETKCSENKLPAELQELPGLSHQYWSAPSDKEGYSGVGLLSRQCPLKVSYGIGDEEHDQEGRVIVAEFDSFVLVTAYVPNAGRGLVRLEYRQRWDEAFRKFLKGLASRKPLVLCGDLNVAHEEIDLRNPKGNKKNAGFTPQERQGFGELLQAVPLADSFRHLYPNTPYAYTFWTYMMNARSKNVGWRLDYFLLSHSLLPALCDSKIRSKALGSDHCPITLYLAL
ATP-dependent DNA helicase Q1 (Homo sapiens), sequence (P46063 whole entry, looked up): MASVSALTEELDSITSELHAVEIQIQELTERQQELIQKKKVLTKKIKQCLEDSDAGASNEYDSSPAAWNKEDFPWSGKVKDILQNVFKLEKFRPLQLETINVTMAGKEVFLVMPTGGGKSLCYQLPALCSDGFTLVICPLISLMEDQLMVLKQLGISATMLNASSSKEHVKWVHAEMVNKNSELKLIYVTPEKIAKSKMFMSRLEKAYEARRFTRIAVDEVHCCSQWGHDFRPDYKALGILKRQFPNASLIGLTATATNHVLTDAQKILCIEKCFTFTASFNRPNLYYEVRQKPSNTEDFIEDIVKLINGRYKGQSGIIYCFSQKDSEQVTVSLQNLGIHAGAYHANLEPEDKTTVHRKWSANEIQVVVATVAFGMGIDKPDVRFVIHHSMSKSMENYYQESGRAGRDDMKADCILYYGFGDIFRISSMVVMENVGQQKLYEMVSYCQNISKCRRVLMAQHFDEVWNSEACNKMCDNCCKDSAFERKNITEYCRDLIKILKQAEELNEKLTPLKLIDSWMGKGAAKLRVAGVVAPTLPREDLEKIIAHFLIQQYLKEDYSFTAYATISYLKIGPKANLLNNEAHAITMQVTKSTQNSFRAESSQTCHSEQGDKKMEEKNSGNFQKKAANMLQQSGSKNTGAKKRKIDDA
RecQ-like DNA helicase BLM (Homo sapiens), sequence (P54132 whole entry, looked up): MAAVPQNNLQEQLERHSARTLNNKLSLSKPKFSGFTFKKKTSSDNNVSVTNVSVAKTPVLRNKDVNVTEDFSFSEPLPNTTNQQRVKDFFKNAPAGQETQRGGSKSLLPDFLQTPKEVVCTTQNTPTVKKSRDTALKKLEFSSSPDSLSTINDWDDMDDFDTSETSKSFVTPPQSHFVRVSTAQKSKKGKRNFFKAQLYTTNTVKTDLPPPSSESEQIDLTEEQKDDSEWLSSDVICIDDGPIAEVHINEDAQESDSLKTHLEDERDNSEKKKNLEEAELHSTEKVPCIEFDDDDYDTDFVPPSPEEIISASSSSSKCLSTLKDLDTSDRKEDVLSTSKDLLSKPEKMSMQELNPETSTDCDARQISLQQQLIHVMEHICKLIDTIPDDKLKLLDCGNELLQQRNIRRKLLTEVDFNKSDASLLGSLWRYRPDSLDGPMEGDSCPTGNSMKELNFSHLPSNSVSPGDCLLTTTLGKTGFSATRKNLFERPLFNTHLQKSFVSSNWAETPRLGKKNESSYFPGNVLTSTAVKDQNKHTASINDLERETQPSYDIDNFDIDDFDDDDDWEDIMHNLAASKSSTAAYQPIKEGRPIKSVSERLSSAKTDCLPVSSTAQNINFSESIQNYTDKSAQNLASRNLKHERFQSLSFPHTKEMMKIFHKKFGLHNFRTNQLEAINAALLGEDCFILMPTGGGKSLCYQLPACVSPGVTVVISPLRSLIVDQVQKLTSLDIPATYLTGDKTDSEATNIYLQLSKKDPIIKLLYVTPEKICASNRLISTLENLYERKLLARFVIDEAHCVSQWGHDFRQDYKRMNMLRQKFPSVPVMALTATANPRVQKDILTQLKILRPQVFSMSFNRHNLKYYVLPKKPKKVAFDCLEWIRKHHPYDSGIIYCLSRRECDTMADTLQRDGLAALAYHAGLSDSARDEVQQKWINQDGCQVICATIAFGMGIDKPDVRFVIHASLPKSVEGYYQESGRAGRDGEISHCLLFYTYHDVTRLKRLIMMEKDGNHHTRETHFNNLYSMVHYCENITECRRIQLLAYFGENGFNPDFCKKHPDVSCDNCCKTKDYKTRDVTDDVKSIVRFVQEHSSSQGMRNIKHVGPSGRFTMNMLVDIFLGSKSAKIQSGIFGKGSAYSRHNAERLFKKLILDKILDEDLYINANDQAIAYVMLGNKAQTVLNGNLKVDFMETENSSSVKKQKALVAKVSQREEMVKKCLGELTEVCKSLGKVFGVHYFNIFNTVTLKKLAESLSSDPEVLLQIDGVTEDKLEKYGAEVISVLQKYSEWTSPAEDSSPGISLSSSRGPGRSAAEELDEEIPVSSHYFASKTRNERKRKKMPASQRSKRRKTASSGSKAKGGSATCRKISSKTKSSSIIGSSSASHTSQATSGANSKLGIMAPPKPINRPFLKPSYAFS
Ferritin light chain (Equus caballus), sequence (P02791 2-175 limits assumed): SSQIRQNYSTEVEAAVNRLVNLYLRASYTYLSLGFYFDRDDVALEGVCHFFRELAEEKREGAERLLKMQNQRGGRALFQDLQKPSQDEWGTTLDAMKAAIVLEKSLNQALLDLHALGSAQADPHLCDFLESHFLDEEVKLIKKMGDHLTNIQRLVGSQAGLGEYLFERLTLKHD

Take `C[N+](C)(C)CC(=O)O`: the call in test [1], in test [12], in [13] and in test [14] was inactive. The Potency result in test [2], in test [3], in test [4], in test [5], in [6] and in test [7] was “inactive” in each case. Moreover, the Potency result in test [8], in test [9], in test [10], in [11] and in [15] was “inactive” throughout.

Consider `CC(C)NC(C)Cc1ccc(I)cc1` (centres undefined), for which the compound was classed as inactive in test [1], in test [13] and in test [14]. Further, the Potency in test [2] was 39.8 µM (active); in [5], 10 µM (active); in test [6], 11.2 µM (active); in test [10] it was 7.08 µM (active). The Potency result in [3], in [4], in [15], in test [16], in test [17] and in test [18] was “inactive” in each case.

As to `Oc1ccc2c3c1O[C@H]1c4[nH]c5c(c4C[C@@]4(O)[C@@H](C2)N(CC2CC2)CC[C@]314)C[C@@]1(O)[C@H]2Cc3ccc(O)c4c3[C@@]1(CCN2CC1CC1)[C@H]5O4`, the call in test [1], in [12], in test [13] and in test [14] was inactive. Also, in test [19], the activity change, negative = inhibition is -0.289% (inactive). The max response is -23.9% in test [19] (setting [20]) and -23.6% in test [19] (setting [21]). Besides, the Potency result in [2], in test [3], in test [15], in [17] and in test [18] was “inactive” throughout. In addition, the Potency in test [6] is 15.8 µM (active); in test [7], 11.2 µM (active); in [8], 10 µM (active); in test [10] it was 12.6 µM (active); in [11], 12.6 µM (active).

For the compound `CC[C@@H]1C(=O)OC[C@@H]1Cc1cncn1C`, the compound was classed as inactive in test [1], in test [12], in test [13] and in [14]. The activity change, negative = inhibition in [19] was -0.176% (inactive) and -1.27% (inactive). Besides, the max response was 23.8% and 24.9% in test [19] (setting [20]); 22.1% and 21.9% in test [19] (setting [21]). Moreover, the Potency entry in test [2], in test [3], in test [4], in test [5], in test [6] and in test [7] was “inactive” each time. In addition, the Potency entry in test [8], in test [9], in [11] and in test [15] was “inactive” in each case.

`O=C(Cc1ccc(Cl)c(Cl)c1)N1CCCCC1CN1CCCC1` (centres undefined): the compound was classed as inactive in test [1], in [13] and in test [14]. In test [19], the activity change, negative = inhibition is 3.16% (inactive). In addition, the max response came out at 16.5% in test [19] (setting [20]) and 19.9% in test [19] (setting [21]). The Potency entry in [2], in test [3], in test [4], in test [17] and in [18] was “inactive” throughout. The Potency in [5] is 5.01 µM (active); in [7], 12.6 µM (active); in [9] it was 7.94 µM (active); in test [10], 2 µM (active).

With `NC(=NCCC[C@H](N)C(=O)O)N[N+](=O)[O-]`, the outcome in test [1], in test [13] and in test [14] was inactive. Further, the activity change, negative = inhibition in test [19] was 0.0348% (inactive). In addition, the max response in test [19] (setting [20]) is -0.432%; in [19] (setting [21]) it was 0.435%. Moreover, the Potency entry in test [2], in test [3], in test [4], in [5], in [6] and in [7] was “inactive” in each case. The Potency entry in [8], in test [9], in test [10], in [11], in test [17] and in test [18] was “inactive” throughout.

In the case of `C[C@]12CCC3C(CC[C@H]4C[C@H](O)CC[C@]34C)C1CC[C@@H]2C(=O)CO` (some centres undefined), the call in test [1], in test [13] and in [14] was inactive. Further, the Potency entry in [2], in test [3], in [4], in test [15], in test [16] and in test [17] was “inactive” in each case. Also, the Potency result in test [18] was “inactive”. Also, the Potency in [5] was 7.94 µM (active); in test [6], 14.1 µM (active); in [8] it was 8.91 µM (active); in [10], 10 µM (active).
